Assay outcomes deposited in PubChem by National Center for Advancing Translational Sciences (NCATS).
ELG1 genotoxic: inducers of genotoxicity in HEK293T ELG1-luciferase cells | Potency, µM (top dose mostly 46 µM), for the others: top-dose activity change, positive = activation, hits mostly activators | 1.3% of 330,000 active | HEK293T ELG1-luciferase reporter, luminescence, 16 h; further: % of control where 0% means no effect; nearly all actives have a fitted effect of over 60% in size
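HEK293T cells expressing luciferase-tagged ELG1 were treated with compound or DMSO for 16 hr at 37°C. Luciferase activity was then read after 30 min with ONE-Glo at room temperature; rising signal flags genetic stress.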
KinaseGlo FLuc: Kinase-Glo luciferase inhibition (counter-screen) | Potency, µM (doses to about 38.3 µM), for the others: top-dose activity change, negative = inhibition, actives largely listed as inhibitors | AID 1379 | 0.28% of 200,000 active | Q27757 | Kinase-Glo luciferase, ATP luminescence, 8 min; further: on the % scale 0 is the no-effect control and ±100 the full control effect; nearly all actives have a fitted effect of over 60% in size
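Compounds were added to a substrate mix at pH 7.2 (50 mM imidazole, 10 uM ATP, within the enzyme's linear range), followed by Kinase-Glo detection reagent; luminescence was measured after 8 minutes at ambient temperature.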
Rab9 promoter act: activators of Rab9 promoter. Huh7 Rab9 promoter-luciferase reporter, luminescence, 24 h. Potency, µM (titrated, usually from 9.22 µM), for inactives: at the highest dose activation, negative = inhibition, actives largely listed as activators. 2.8% of 320,000 active; further: % of control where 0% means no effect; nearly all actives have a fitted effect of over 60% in size
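Huh7 reporter line, Rab9 promoter upstream of luciferase. Compound exposure 24 h at 37 °C in reduced-serum medium with 10% FBS. Read-out: luminescence.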
FLuc counter: counter-screen for miR-21 project: firefly luciferase inhibitors or activators; P08659; AID 588342; purified FLuc, Km substrates, luminescence inhibition; 6.9% of 360,000 active; Potency, µM (top dose mostly 57.5 µM), for the others: top-dose activity change, negative = inhibition, most hits filed as inhibitors;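 further: plate controls were vehicle for no effect and reference inhibitor for full effect; nearly all actives have a fitted effect of over 55% in size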
Target sequence (P08659 whole entry, looked up): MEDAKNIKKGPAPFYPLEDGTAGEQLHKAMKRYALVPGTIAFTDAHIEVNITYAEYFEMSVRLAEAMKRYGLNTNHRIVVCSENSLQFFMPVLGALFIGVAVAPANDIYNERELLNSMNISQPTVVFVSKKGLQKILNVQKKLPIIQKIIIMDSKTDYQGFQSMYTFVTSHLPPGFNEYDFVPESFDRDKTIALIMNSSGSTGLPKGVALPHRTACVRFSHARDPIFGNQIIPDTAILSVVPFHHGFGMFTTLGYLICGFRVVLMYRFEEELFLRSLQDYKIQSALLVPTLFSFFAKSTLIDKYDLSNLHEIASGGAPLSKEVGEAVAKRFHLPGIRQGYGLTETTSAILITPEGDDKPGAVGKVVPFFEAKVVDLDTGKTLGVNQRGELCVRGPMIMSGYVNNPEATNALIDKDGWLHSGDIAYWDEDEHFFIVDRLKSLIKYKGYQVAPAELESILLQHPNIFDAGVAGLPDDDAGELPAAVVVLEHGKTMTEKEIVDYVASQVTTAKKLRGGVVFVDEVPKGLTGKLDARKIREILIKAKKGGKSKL
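Biochemical qHTS of compounds, final roughly 60 µM downward over six points, against 10 nM purified firefly luciferase using Km concentrations of substrates (10 uM D-luciferin, 10 uM ATP) in Tris acetate pH 7.5 buffer; luminescence output.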
SMN2 splice enh: increases expression of the SMN2 splice variant; AID 1458; HEK293 SMN2-luciferase splicing reporter, luminescence, 30-36 h; Potency, µM (top dose mostly 46.1 µM), without a hit: top-dose activity change, positive = activation, hits mostly activators; 2.8% of 210,000 active; further: % of control where 0% means no effect; nearly all actives have a fitted effect of over 55% in size
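qHTS luciferase splicing reporter: luminescence rises when SMN2 exon 7 is included in transfected HEK293 cells. Compound exposure lasted 30-36 h at 37C, with 4.5 mM final sodium butyrate as control, followed by a ONE-Glo read.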
NPC1 promoter act: activators of NPC1 promoter; 2.4% of 320,000 active; Potency, µM (doses to about 9.22 µM), inactives show at the top dose activation, usual class: activators; Huh7 NPC1 promoter luciferase reporter, 24 h; further: % of control where 0% means no effect; nearly all actives have a fitted effect of over 60% in size
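Luminescence read-out of NPC1 promoter-driven luciferase in stably transfected Huh7 cells; compounds delivered in DMSO and left 24 h at 37C, 5% CO2, qHTS titration format.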
* hit, by the source's call; u = inconclusive; x = not tested or not shown; [ ] = another dose, or the depositor's remark. In the library only some 7.3% were active in any assay of this set; here they are far more common. The call rests on the fitted dose curve; in most records, active means well fitted curve in the direction sought with a large enough effect; inconclusive means small, poorly fitted or top-dose-only effect, or another doubt; inactive means no such curve, though single readings can be large; an effect the other way counts as inactive or inconclusive. Potency means the concentration at half of the fitted maximal effect.

SMILES	ELG1 genotoxic	KinaseGlo FLuc	Rab9 promoter act	FLuc counter	SMN2 splice enh	NPC1 promoter act
CS(=O)(=O)c1ncc(Cl)c(C(=O)N2CCN(c3cccc(Cl)c3)CC2)n1	x	x	x	x	-1.2%	x
Cc1ccc(C2=NNC(C(O)C(O)C(O)CO)S2)cc1 (configuration not stated)	u	-0.9%	24.3%	15.1µM*	-15.9%	18.0%
COc1ccc(-c2coc3c(O)c(OC)ccc3c2=O)cc1	x	-12.1%	x	x	1.58µM*	x
CCOC(=O)Cn1nnc(-c2cccc(OC)c2)n1	5.9%	-0.5%	5.3%	10.7µM*	-5.9%	-1.4%
COc1ccccc1NC(=O)Nc1ccc(N2CCOCC2)cc1	u	-17.9%	u	16.9µM*	112.1%	u
Cc1ccc2nc(N3CCC(C(=O)NC4CCCCC4)CC3)sc2c1	-9.8%	x	-8.6%	-10.8%	x	1.1%
c1ccc(CNc2nc3ccccc3[nH]2)cc1	u	8.1%	u	6.75µM*	u	15.2%
CCn1c(=O)c2sccc2n2c(CCCC(=O)N3CCN(c4ccc(OC)cc4)CC3)nnc12	x	x	x	3.8%	x	x
N#Cc1c(NC(=O)CSc2ncn[nH]2)sc2c1CCCC2	1.1%	-3.3%	-6.8%	8.49µM*	-62.1%	-10.6%
CC(/C=C/c1ccccc1)=N\Nc1ccccc1[N+](=O)[O-]	13.7%	-7.9%	u	7.57µM*	19.0%	3.98µM*
CC(C)CC(=O)Nc1ccc(-c2nc3ccccc3c(=O)[nH]2)cc1	6.51µM*	-7.7%	0.891µM*	2.39µM*	3.16µM*	1.12µM*
CCOc1cc(C=O)ccc1OCCSc1ccc(C)cc1	0.3%	3.9%	-5.1%	-4.6%	-11.6%	-1.1%
CCCCCCCC/C=C\CCCCCCCCOC[C@H](COP(=O)([O-])OCC[N+](C)(C)C)OC(C)=O	x	0.7%	x	x	-1.8%	x
Cc1ccc(-n2ncc3c(NC4CCCCC4)ncnc32)cc1C	x	x	x	0.601µM*	x	x
Nc1c(C(=O)Nc2ccc3c(c2)OCCO3)nnn1CCc1ccccc1	u	0.1%	10.5%	15.1µM*	u	-2.4%
COc1cccc2c1OCC/C2=N\NC(=O)COc1ccccc1C	9.0%	-2.9%	1.4%	6.75µM*	16.6%	8.6%
CC(=NNC(=O)c1cccs1)c1ccc2c(c1)OCCO2	16.4µM*	x	x	x	x	x
COc1ccc(-c2nnc(Nc3nc4c(OC)cccc4s3)o2)c(OC)c1	2.4%	-0.2%	2.3%	9.53µM*	-9.8%	0.2%
COC(=O)C1=C(C)N(Cc2ccc(C)cc2)C(=O)/C1=C\c1cc(OC)c(OC)c(OC)c1	u	-1.6%	-0.1%	3.6%	u	-3.7%
Cc1sc2nc(-c3cccnc3)nc(Cl)c2c1-c1ccccc1	11.4%	-2.1%	17.1%	16.9µM*	u	u
CC(C)N1CN=C(Nc2nc3ccccc3o2)NC1	-9.2%	-2.5%	u	u	u	17.4%
Cc1ccc(Cn2c(CN3CCN(c4cccc(Cl)c4)CC3)nc3c2c(=O)n(C)c(=O)n3C)cc1	x	x	x	-5.9%	-7.7%	x
COc1ccccc1OCC(=O)OC/C(O)=C(\C#N)c1nc2ccccc2[nH]1	u	-0.4%	-7.1%	u	1.4%	4.0%
Cc1ccc(NC(=O)c2ccc(OCC3CCCO3)cc2)c(C)c1 (configuration not stated)	13.6%	-1.7%	u	u	u	20.8%
Cc1ccsc1/C=N/n1cnnc1	0.2%	x	-1.0%	-2.7%	x	0.0%
SMILES	ELG1 genotoxic	KinaseGlo FLuc	Rab9 promoter act	FLuc counter	SMN2 splice enh	NPC1 promoter act
Cc1cccc(N=Cc2cc(Br)cc(Cl)c2O)c1	-0.7%	-4.9%	-2.3%	u	-6.2%	0.3%
CCc1cccc(NC(=O)C(Cc2ccccc2)n2cccc2)c1 (configuration not stated)	x	x	x	-11.6%	-9.5%	x
Cc1c(/C=N/NC(=O)c2cccs2)c2ccccc2n1Cc1ccccc1Cl	-2.3%	x	21.3%	8.49µM*	x	17.4%
CN1CCN(c2ccc(-c3ccnn3C(=O)Nc3cccc(C(F)(F)F)c3)cc2)CC1	u	-3.3%	22.6%[1.84 µM]	21.3µM*	12.6µM*	3.55µM*
COC(=O)Nc1nnc(-c2ccc(OC)cc2)s1	16.4µM*	x	2.82µM*	8.49µM*	x	2.51µM*
COc1ccc(OCC(=O)Nc2ccc(-c3nc4cc(C)cc(C)c4o3)cc2)cc1	x	x	x	-7.6%	u	x
CCN(CC)S(=O)(=O)c1cccc(C(=O)N/N=C/c2ccccc2OCC(=O)O)c1	-0.6%	3.9%	-3.2%	26.9µM*	2.3%	-4.3%
COc1cccc(N2CCN(C(=O)c3ccc(NC(=O)c4nsc5ccccc45)cc3)CC2)c1	x	x	x	1.2µM*	x	x
COc1cccc(NC(=O)COC(=O)c2ccco2)c1	0.3%	0.4%	2.1%	u	-6.8%	1.2%
CCC(=O)Nc1ccc2nc(C3CC3)n(Cc3ccccc3)c(=O)c2c1	8.2µM*	-16.3%	3.55µM*	u	u	u
CC(=O)c1ccc(Nc2nc3ccccc3nc2-n2nc(C)cc2C)cc1	x	x	x	-18.5%	6.7%	x
O=C(CCCNC(=O)c1ccc(Cl)cc1)Nc1ccc(Br)cc1	1.3%	x	3.0%	4.8%	x	7.4%
CCOC(=O)c1c(NC(=O)COc2ccc(Cl)cc2C)sc(C(C)=O)c1C	x	x	x	5.9%	-2.2%	x
CCOC(=O)c1ccc(NC(=O)CCn2c(=O)c3cccn3c3cccnc32)cc1	x	x	x	1.1%	x	x
CN1c2ccccc2-c2nc(SCC(=O)Nc3ccccc3C(F)(F)F)ncc2S1(=O)=O	x	x	x	-2.8%	x	x
Cc1nn(-c2ccc(Cl)c(Cl)c2)c(=O)c2ccccc12	3.7%	-4.5%	18.6%	-19.1%	-4.3%	25.7%
O=C(Nc1ccc(CN2CCOCC2)cc1)c1ccc2ccccc2c1	u	x	1.41µM*	8.49µM*	x	1µM*
CCOc1ccc(NC(=O)c2ccc(NCC(=O)N3CCCCCC3)cc2)cc1	-7.1%	-7.2%	9.0%	10.7µM*	-3.6%	26.2%
COc1cccc(N2CCN(C(=O)c3cccc(NC(=O)c4nsc5ccccc45)c3)CC2)c1	x	x	x	1.9µM*	x	x
Cc1cc(C)nc(NC(=O)c2c(-c3ccccc3Cl)noc2C)n1	-4.8%	-3.6%	4.1%	4.6%	-23.7%	0.9%
COc1ccc(/C=C/C(=O)Nc2cccc(F)c2)cc1	x	x	x	0.849µM*	3.98µM*	x
O=C(NCCO)C(=O)Nc1c2c(nn1-c1ccc(F)cc1)CSC2	x	x	x	3.5%	x	x
